The target of this assay is T1, Aspartate--tRNA(Asp/Asn) ligase (Mycobacterium tuberculosis (strain ATCC 25618 / H37Rv)) (UniProt P9WFW3).
T1 sequence (whole entry): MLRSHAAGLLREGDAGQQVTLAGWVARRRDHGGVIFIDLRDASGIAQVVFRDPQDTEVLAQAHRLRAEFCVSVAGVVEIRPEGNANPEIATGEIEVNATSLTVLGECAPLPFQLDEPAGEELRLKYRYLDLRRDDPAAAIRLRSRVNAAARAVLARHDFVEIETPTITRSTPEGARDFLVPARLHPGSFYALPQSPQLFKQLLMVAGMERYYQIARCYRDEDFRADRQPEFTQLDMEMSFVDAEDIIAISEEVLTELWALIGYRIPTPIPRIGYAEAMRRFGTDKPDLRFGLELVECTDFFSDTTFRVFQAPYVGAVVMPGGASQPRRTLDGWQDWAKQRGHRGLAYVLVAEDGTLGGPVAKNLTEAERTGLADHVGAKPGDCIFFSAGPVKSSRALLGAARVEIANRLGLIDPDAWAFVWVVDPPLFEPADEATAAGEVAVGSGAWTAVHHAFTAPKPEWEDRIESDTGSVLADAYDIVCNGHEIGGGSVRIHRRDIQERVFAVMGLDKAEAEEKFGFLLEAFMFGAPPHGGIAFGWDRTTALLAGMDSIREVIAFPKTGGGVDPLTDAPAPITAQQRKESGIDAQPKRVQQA
Briefly: Assay for Asp RNA synthetase-1 from Mycobacterium tuberculosis. It is filed as functional. The arrangement: scale not given: in the data most compounds retested in dose-response had high values. The settings on record: 30 µM.
With `CNC(=O)CSc1cnn(CC(=O)Nc2cccc(Cl)c2C)c(=O)c1Cl`, the Percent Effect is -5.35%.

For the compound `c1cnc2c(C3CCN(Cc4ccsc4)CC3)n[nH]c2n1`, the Percent Effect was -1.29%.

On to `COc1cc(CN(C(=O)Nc2cccnc2OC)C2CC2)ccc1O`, for which the Percent Effect is -2.28%.

Consider `CC(=O)NC(C)c1ccc(OCC2CC2)c(F)c1` (stereo not given), for which the Percent Effect worked out at 0.15%.

For `CCc1nccn1C1CCCN(C(=O)c2ccc3nncn3c2)C1` (stereo not given), the Percent Effect is -8.68%.

Turning to `CC(C)COCC(NC(=O)c1cc[nH]n1)c1ccco1` (stereo not given), the Percent Effect is 7.45%.

On to `OCCn1cc(CN2CCN(CCOCC(F)(F)F)CC2)cn1`, for which the Percent Effect was -3.85%.

With `CC(C)(C)c1ccc(C2(C(=O)NCCCS(C)(=O)=O)CC2)cc1`, the Percent Effect amounted to 8.98%.

Take `O=C(Cc1cccc(F)c1)NCCNCc1cccc(O)c1`: the Percent Effect amounted to 4.95%.

As to `c1ccc(-c2noc(CN3CCOC(Cn4cccn4)C3)n2)nc1` (stereo not given), the Percent Effect was -2.01%.

Turning to `COC(=O)CCC(=O)N1CCc2[nH]nc(-c3ccc(F)c(F)c3)c2C1`, the Percent Effect came to 5.15%.

With `Cc1nc(CN2CCCC2c2nc(C(C)C)no2)cs1` (stereo not given), the Percent Effect was -4.9%.

With `CN(Cc1ccc(F)cc1)C(=O)CN1CCOC(Cn2cncn2)C1` (stereo not given), the Percent Effect is 3.63%.

Turning to `Cc1nccn1CCCC(=O)N1CCC(Nc2cccnn2)CC1`, the Percent Effect was -0.211%.

On to `CC(C(=O)Nc1cccc(N2CCCCC2)c1)n1cncn1` (stereo not given), for which the Percent Effect amounted to 2.19%.

In the case of `Cc1csc([C@@H]2C[C@@H]3CCN(C(=O)c4ccnnc4)C[C@H]3O2)n1`, the Percent Effect is -2.11%.

As for `O=C(NCc1ccc(-n2cncn2)nc1)c1ccc2c(c1)CCO2`, the Percent Effect is -1.77%.

In the case of `O=C(CCN1CCCC1C1CCCCC1)N1CCc2sccc2C1` (stereo not given), the Percent Effect came to 2.02%.

As to `O=c1nc(SCc2cccnc2)c2c(n1CCO)CCC2`, the Percent Effect is -12%.

With `Cn1c(C(F)(F)F)nn(CCNC(=O)NCc2ccccc2)c1=O`, the Percent Effect is -5.98%.

Regarding `Cc1nc2c(c(N3CC=CC3)n1)CCN(Cc1ccoc1)CC2`, the Percent Effect is -8.35%.

Regarding `Cn1cc(CC(=O)N2CCC(Nc3cccnn3)CC2)c2ccccc21`, the Percent Effect was found to be 2.29%.

In the case of `O=C1CC(c2ccsc2)c2c(n(C3CCOCC3)[nH]c2=O)N1` (stereo not given), the Percent Effect was -2.53%.

On to `Cc1nn(C)c(N(C)C)c1CNCC(O)COc1ccc(F)cc1` (stereo not given), for which the Percent Effect is -7.16%.

Turning to `CCN1CCN(C2CCN(Cc3nnc(C(C)(C)C)o3)CC2)C1=O`, the Percent Effect was -1.73%.

In the case of `Cc1noc(C)c1CCC(=O)N1CCN(CCn2cncn2)CC1`, the Percent Effect turned out to be 6.07%.

In the case of `CC(C)Sc1ncccc1C(=O)NCc1ccc(CS(C)(=O)=O)cc1`, the Percent Effect was -3.16%.

Take `COc1cc(C)nc(N2CCN(C(=O)CCc3cscn3)CC2)n1`: the Percent Effect was -2.13%.

Turning to `CCN(CC1CCOC1)C(=O)c1ccccc1N1CCOCC1` (stereo not given), the Percent Effect was -0.562%.

For the compound `CC(Cn1cccn1)NC(=O)Nc1ccc(N(C)C)nc1` (stereo not given), the Percent Effect was found to be 1.98%.

In the case of `Cc1ccc(-c2nnc(CN3CCOC(Cn4cccn4)C3)o2)cc1` (stereo not given), the Percent Effect is -0.257%.

Turning to `Cc1nccc(N2CCC(=O)N(Cc3ccc(F)cc3)C(C(C)C)C2)n1` (stereo not given), the Percent Effect was -2.67%.

For the compound `Cc1nc(C)n(CC2CCCCN2CC(=O)Nc2cccnc2)n1` (stereo not given), the Percent Effect is -1.56%.

Regarding `Cc1cccc(CN2CCC3(CCCN(C(=O)NC4CC4)C3)C2=O)n1` (stereo not given), the Percent Effect is 6.63%.

On to `COC(=O)c1sccc1S(=O)(=O)N1CCC(Oc2ncccc2Cl)CC1`, for which the Percent Effect is -5.87%.

Consider `NC[C@H]1CC[C@H](C(NC(=O)c2cccc(F)c2)c2ccccn2)CC1` (stereo not given in full), for which the Percent Effect is -0.28%.

For `COc1cc(C(=O)Nc2c(C)noc2C)ccc1C`, the Percent Effect was -3.4%.

For `O=C(NCCc1coc(-c2ccc(F)cc2)n1)NC1CCC(O)CC1` (stereo not given), the Percent Effect is -3.81%.

Consider `CC(NC(=O)NCC1(N2CCCCC2)CCCCC1)c1nncn1C` (stereo not given), for which the Percent Effect was -4.55%.

With `CCc1c(C(=O)N2CCN(CC(N)=O)CC2)cnn1C(C)(C)C`, the Percent Effect was -2.87%.
